Values joined by “and” are separate entries in the source; they are usually repeats but may differ in a detail not shown here. Identical values can stand only once. Out of some 5,500 compounds screened, about 2,000 (36%) were called active. Not shown: some 18% with an inconclusive outcome. No stated cut-off is given here; in the data, active means normalized growth mostly below about 0.91 (no sharp cut-off); inconclusive means no clear call, values can overlap the other calls; inactive means mostly above about 0.92. Some of the results follow.
Test: chemical genetic growth profiling, strain panel (AID 1159580);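 further: tested at 20 µM; growth read once vehicle control cultures reached saturation at 30 °C; 1 = growth at the plate median or of vehicle wells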
Conditions: S. cerevisiae deletion strains, growth OD

Measured: normalized growth

NC(=O)c1ccccc1O
inactive: locus YAL021C, strain ccr4, stronger effect = lower value 0.988 | locus YAL026C, strain drs2, stronger effect = lower value 0.996 | locus YAL030W, strain snc1, stronger effect = lower value 0.966 | locus YBL061C, strain skt5, stronger effect = lower value 0.97 | locus YBR009C, strain hhf1, stronger effect = lower value 1.04 | locus YBR021W, strain FUR4, stronger effect = lower value 1.04 | locus YBR023C, strain chs3, stronger effect = lower value 0.987 | locus YBR171W, strain sec66, stronger effect = lower value 0.959 | locus YBR229C, strain ROT2, stronger effect = lower value 0.999 | locus YBR231C, strain swc5, stronger effect = lower value 0.988 | locus YBR279W, strain paf1, stronger effect = lower value 0.997 | locus YCL011C, strain gbp2, stronger effect = lower value 0.956 | locus YCL016C, strain dcc1, stronger effect = lower value 1.01 | locus YCL029C, strain bik1, stronger effect = lower value 1.02 | locus YCL061C, strain MRC1, stronger effect = lower value 0.963 | locus YCL069W, strain vba3, stronger effect = lower value 0.974 | locus YCR088W, strain abp1, stronger effect = lower value 0.974 | locus YDL005C, strain med2, stronger effect = lower value 0.972 | locus YDL035C, strain GPR1, stronger effect = lower value 1.01 | locus YDL040C, strain nat1, stronger effect = lower value 0.984 | locus YDL074C, strain BRE1, stronger effect = lower value 0.997 | locus YDL101C, strain DUN1, stronger effect = lower value 1.01 | locus YDL134C, strain PPH21, stronger effect = lower value 1 | locus YDL185W, strain tfp1, stronger effect = lower value 1.01 | locus YDL192W, strain arf1, stronger effect = lower value 1.01 | locus YDR001C, strain nth1, stronger effect = lower value 0.967 | locus YDR069C, strain doa4, stronger effect = lower value 0.952 | locus YDR101C, strain arx1, stronger effect = lower value 1 | locus YDR137W, strain rgp1, stronger effect = lower value 0.964 | locus YDR159W, strain sac3, stronger effect = lower value 0.985 | locus YDR162C, strain NBP2, stronger effect = lower value 1.01 | locus YDR195W, strain ref2 0.927 | locus YDR297W, strain sur2, stronger effect = lower value 0.981 | locus YDR318W, strain mcm21, stronger effect = lower value 1.01 | locus YDR334W, strain swr1, stronger effect = lower value 0.935 | locus YDR335W, strain msn5, stronger effect = lower value 0.947 | locus YDR388W, stronger effect = lower value 1.01 | locus YDR392W, strain spt3, stronger effect = lower value 1.05 | locus YDR502C, strain sam2, stronger effect = lower value 0.997 | locus YEL003W, strain gim4, stronger effect = lower value 0.981 | locus YEL037C, strain rad23, stronger effect = lower value 0.976 | locus YEL061C, strain CIN8 (second series), stronger effect = lower value 0.98 | locus YEL061C, strain CIN8, stronger effect = lower value 1 | locus YER015W, strain faa2, stronger effect = lower value 1.01 | locus YER016W, strain bim1, stronger effect = lower value 1.01 | locus YER110C, stronger effect = lower value 1.01 | locus YER111C, strain swi4, stronger effect = lower value 0.97 | locus YER155C, strain BEM2 (second series), stronger effect = lower value 0.929 | locus YER155C, strain BEM2, stronger effect = lower value 1.01 | locus YER167W, strain BCK2, stronger effect = lower value 1.01 | locus YFR010W, strain ubp6, stronger effect = lower value 0.96 | locus YGL078C, strain dbp3, stronger effect = lower value 1 | locus YGL086W, strain mad1, stronger effect = lower value 0.998 | locus YGL167C, strain pmr1, stronger effect = lower value 0.961 | locus YGL173C, strain kem1, stronger effect = lower value 0.968 | locus YGL227W, strain vid30, stronger effect = lower value 0.975 | locus YGL240W, strain doc1, stronger effect = lower value 0.981 | locus YGL248W, strain PDE1, stronger effect = lower value 1 | locus YGL253W, strain hxk2, stronger effect = lower value 0.997 | locus YGR135W, strain pre9, stronger effect = lower value 1.02 | locus YGR229C, strain SMI1, stronger effect = lower value 1.01 | locus YGR252W, strain gcn5, stronger effect = lower value 1.03 | locus YHR013C, strain ard1, stronger effect = lower value 0.988 | locus YHR027C, strain rpn1, stronger effect = lower value 0.991 | locus YHR030C, strain SLT2, stronger effect = lower value 1 and 1.07 | locus YHR079C, strain IRE1 (second series), stronger effect = lower value 1.02 | locus YHR079C, strain IRE1, stronger effect = lower value 1.06 | locus YHR094C, strain hxt1, stronger effect = lower value 1 | locus YHR129C, strain ARP1, stronger effect = lower value 1.01 | locus YHR142W, strain chs7, stronger effect = lower value 0.946 | locus YHR200W, strain rpn10, stronger effect = lower value 1 | locus YIL066C, strain RNR3, stronger effect = lower value 0.993 | locus YIL073C, strain SPO22, stronger effect = lower value 1.05 | locus YIL125W, strain kgd1, stronger effect = lower value 1 | locus YIR030C, strain dcg1, stronger effect = lower value 1.01 | locus YJL092W, strain hpr5, stronger effect = lower value 0.96 | locus YJL095W, strain BCK1 (second series), stronger effect = lower value 0.973 | locus YJL095W, strain BCK1, stronger effect = lower value 1 and 1.05 | locus YJL115W, strain asf1, stronger effect = lower value 0.985 | locus YJL129C, strain trk1, stronger effect = lower value 0.992 | locus YJL134W, strain LCB3, stronger effect = lower value 1 | locus YJL154C, strain vps35, stronger effect = lower value 0.965 | locus YJL164C, strain tpk1, stronger effect = lower value 1 | locus YJL166W, strain qcr8, stronger effect = lower value 0.924 | locus YJL168C, strain set2, stronger effect = lower value 1.01 | locus YJL187C, strain SWE1 (second series), stronger effect = lower value 1.01 | locus YJL187C, strain SWE1, stronger effect = lower value 0.989 | locus YJR043C, strain POL32, stronger effect = lower value 0.985

From PubChem BioAssay AID1159580 (chemical genetic matrix, 2015)
